Experimental data reported in PubChem BioAssay (Tox21).
Several values for one entry are separate records, joined by “and”; a condition that tells them apart may be missing. Equal entries are not always repeated. Inconclusive results are not listed. Where a call stands in place of a potency, no number is given. Where a structure was tested more than once in an assay, its records may differ in their call. Activity calls are given as the source filed them. Calls follow the shape of the dose curve; as a rule, active = well fitted curve in the direction sought with a large enough effect in the repeat runs; inconclusive = weak or mixed curves; inactive = no such curve, though single readings can be large; an effect the other way counts as inactive or inconclusive.

Legend:
[1] = target: Cytochrome P450 2C19 (Homo sapiens) (UniProt P33261); assay: Cytochrome P450 Family 2 Subfamily C Member 19 (CYP2C19) small molecule antagonists: luciferase reporter qHTS assay (AID 1671197); also: nearly all actives have a fitted effect of over 65% in size; also: potency is read from the fitted curve at half-maximal effect
Method in brief: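 Enzyme-substrate mix with proluciferin substrate (P450-Glo CYP2C19 system) preincubated with compounds 10 min at room temperature; NADPH regeneration solution added, 37C for 1 h; detection reagent stops reaction, luminescence read after 20 min. Ketoconazole positive control.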

[2] = target: Cytochrome P450 2C9 (Homo sapiens) (UniProt P11712); assay: Cytochrome P450 Family 2 Subfamily C Member 9 (CYP2C9) small molecule antagonists: luciferase reporter qHTS assay (AID 1671198); also: nearly all actives have a fitted effect of over 50% in size; also: potency is read from the fitted curve at half-maximal effect
Method in brief: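 Enzyme-substrate mix preincubated with compound 10 min at room temperature; reaction started with NADPH regeneration solution, 1 h 37C. Luminescent luciferin product read after 20 min detection reagent.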

[3] = target: Cytochrome P450 1A2 (Homo sapiens) (UniProt P05177); assay: Cytochrome P450 Family 1 Subfamily A Member 2 (CYP1A2) small molecule antagonists: luciferase reporter qHTS assay (AID 1671199); also: nearly all actives have a fitted effect of over 50% in size; also: potency is read from the fitted curve at half-maximal effect
Method in brief: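 P450-Glo CYP1A2 enzyme–proluciferin substrate mix with compound 10 min at room temperature, then NADPH regeneration 1 h at room temperature. Luciferin detection reagent added, luminescence read after 20 min; furafylline positive control.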

[4] = target: Voltage-gated inwardly rectifying potassium channel KCNH2 (Homo sapiens) (UniProt Q12809); assay: Human Ether-a-go-go-Related Gene (hERG) channel small molecule antagonists: fluorescence cell-based qHTS assay (AID 1671200); also: series mostly up to about 77 µM; nearly all actives have a fitted effect of over 50% in size
Method in brief: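 Thallium flux as potassium surrogate: FluxOR II dye loaded 1 h at room temperature into hERG-expressing U2OS cells, then stimulus buffer added after 10 min. Kinetic 480 nm excitation/540 nm emission read, 2 min.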

[5] = target: Cytochrome P450 3A4 (Homo sapiens) (UniProt P08684); assay: Cytochrome P450 Family 3 Subfamily A Member 4 (CYP3A4) small molecule antagonists: luciferase reporter qHTS assay (AID 1671201); also: nearly all actives have a fitted effect of over 50% in size; also: potency is read from the fitted curve at half-maximal effect
Method in brief: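 Recombinant human CYP3A4 converts a proluciferin substrate to luciferin over 1 h at room temperature after NADPH regeneration solution is added (compound preincubated 10 min); detection reagent stops reaction, luminescence read 20 min later as relative units.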

Chain of Cytochrome P450 1A2 (Homo sapiens) (P05177 whole entry, looked up): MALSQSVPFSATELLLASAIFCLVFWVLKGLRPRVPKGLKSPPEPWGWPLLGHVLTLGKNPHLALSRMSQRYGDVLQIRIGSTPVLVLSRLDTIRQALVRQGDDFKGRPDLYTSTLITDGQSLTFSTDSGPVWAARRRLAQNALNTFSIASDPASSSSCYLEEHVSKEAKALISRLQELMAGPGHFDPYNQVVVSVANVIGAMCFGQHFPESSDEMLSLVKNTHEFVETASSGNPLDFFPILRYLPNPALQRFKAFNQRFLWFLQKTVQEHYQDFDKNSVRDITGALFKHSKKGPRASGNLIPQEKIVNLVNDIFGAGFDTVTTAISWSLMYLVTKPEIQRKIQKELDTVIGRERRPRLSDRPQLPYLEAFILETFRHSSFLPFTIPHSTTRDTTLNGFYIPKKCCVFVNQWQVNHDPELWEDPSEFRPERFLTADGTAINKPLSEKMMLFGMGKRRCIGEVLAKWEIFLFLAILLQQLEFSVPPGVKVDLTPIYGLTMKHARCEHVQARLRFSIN
Chain of Voltage-gated inwardly rectifying potassium channel KCNH2 (Homo sapiens) (Q12809 whole entry, looked up): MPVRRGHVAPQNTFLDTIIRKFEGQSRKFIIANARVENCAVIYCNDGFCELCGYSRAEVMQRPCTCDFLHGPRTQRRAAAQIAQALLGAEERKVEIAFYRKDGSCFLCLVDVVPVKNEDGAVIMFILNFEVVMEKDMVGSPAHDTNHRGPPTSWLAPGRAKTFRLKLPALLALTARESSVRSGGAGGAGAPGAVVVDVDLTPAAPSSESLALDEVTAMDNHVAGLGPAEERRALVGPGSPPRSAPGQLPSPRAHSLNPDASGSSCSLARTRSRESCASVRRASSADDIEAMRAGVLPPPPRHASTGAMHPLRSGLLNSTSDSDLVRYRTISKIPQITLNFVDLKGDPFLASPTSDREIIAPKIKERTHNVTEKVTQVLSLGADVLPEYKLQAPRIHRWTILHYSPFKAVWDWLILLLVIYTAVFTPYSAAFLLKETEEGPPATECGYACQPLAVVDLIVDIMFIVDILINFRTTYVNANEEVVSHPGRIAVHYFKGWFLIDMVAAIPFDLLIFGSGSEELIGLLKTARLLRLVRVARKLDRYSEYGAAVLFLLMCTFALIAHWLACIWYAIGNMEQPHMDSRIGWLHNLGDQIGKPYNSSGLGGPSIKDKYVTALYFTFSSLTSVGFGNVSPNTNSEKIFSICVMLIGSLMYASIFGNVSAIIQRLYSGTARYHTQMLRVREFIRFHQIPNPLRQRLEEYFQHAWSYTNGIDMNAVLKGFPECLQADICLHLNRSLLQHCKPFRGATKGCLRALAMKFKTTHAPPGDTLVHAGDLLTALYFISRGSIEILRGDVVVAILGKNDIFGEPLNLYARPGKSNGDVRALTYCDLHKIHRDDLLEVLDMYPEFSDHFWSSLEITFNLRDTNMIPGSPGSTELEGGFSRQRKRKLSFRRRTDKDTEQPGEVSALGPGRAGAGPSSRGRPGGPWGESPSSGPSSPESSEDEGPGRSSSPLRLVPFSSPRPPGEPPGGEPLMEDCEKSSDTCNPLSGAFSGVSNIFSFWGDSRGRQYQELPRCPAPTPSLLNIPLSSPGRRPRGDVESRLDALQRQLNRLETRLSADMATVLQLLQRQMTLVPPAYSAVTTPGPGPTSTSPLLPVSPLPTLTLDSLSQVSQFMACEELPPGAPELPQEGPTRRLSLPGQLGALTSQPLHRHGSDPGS
Chain of Cytochrome P450 2C9 (Homo sapiens) (P11712 whole entry, looked up): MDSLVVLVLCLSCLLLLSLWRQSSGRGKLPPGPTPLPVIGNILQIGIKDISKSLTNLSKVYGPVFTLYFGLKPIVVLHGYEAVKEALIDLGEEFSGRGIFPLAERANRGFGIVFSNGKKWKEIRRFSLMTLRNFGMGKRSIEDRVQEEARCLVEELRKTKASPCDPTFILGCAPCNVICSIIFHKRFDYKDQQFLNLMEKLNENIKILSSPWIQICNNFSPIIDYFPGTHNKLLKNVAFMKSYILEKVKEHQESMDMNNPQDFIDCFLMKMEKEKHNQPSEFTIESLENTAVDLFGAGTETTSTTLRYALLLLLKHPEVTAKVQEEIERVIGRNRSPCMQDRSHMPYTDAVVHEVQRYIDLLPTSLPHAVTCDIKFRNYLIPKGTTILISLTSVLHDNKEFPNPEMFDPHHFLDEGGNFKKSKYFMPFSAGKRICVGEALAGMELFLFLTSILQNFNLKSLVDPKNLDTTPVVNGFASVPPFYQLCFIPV
Chain of Cytochrome P450 3A4 (Homo sapiens) (P08684 whole entry, looked up): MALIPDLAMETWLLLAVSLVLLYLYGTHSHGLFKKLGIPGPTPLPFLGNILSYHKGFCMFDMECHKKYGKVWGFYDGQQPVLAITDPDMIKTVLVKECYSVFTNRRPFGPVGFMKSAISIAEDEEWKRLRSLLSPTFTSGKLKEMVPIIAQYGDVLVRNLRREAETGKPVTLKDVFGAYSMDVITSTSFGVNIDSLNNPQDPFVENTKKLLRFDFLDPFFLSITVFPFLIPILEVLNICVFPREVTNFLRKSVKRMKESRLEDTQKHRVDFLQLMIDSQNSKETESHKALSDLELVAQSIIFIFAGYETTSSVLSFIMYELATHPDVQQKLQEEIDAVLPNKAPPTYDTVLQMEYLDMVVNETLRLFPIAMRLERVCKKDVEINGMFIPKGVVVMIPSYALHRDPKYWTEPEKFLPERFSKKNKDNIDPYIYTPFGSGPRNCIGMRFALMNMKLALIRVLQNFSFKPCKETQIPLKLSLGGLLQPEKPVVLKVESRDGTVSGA
Chain of Cytochrome P450 2C19 (Homo sapiens) (P33261 whole entry, looked up): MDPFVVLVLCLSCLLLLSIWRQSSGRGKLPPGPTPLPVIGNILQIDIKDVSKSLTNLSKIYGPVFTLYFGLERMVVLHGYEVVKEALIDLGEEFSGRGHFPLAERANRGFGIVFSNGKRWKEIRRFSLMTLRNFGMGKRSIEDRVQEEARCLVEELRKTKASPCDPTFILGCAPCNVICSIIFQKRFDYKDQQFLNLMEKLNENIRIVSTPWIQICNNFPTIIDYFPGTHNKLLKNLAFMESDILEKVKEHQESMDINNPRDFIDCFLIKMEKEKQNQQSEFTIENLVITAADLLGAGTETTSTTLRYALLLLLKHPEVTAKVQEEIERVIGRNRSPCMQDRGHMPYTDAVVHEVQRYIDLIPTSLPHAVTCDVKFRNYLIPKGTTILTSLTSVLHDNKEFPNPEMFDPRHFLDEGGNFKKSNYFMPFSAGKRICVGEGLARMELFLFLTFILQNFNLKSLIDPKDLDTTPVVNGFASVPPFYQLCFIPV

Structure (SMILES)	Potency [1]	Potency [2]	Potency [3]	Potency [4]	Potency [5]
Nc1ccc2c(O)cc(S(=O)(=O)O)cc2c1	79.8 µM (active) and 50.2 µM (active)	71 µM (active)	inactive	inactive	inactive
c1ccc2c(c1)ccc1cc3c(ccc4ccccc43)cc12	inactive	inactive	24.9 µM (active)	inactive	inactive
CC(=O)Nc1ccc2c(c1)Cc1cc(NC(C)=O)ccc1-2	inactive	inactive	inactive	inactive	inactive
NCCOCCO	inactive	inactive	inactive	inactive	inactive
Nc1ccc(N)c(Cl)c1	3.17 µM (active) and 5.03 µM (active)	8.92 µM (active) and 8.94 µM (active)	39.8 µM (active) and 35.6 µM (active)	inactive	2.51 µM (active) and 5.64 µM (active)
Cc1ccc2c(c1)C(=O)OC2=O	inactive	inactive	inactive	inactive	inactive
c1ccc2c(c1)ccc1ncccc12	35.3 µM (active) and 79.6 µM (active)	inactive	4.45 µM (active) and 7.1 µM (active)	inactive	62.8 µM (active)
C1CN(SSN2CCOCC2)CCO1	35.2 µM (active) and 35.6 µM (active)	39.5 µM (active) and 28.3 µM (active)	62.6 µM (active) and 39.9 µM (active)	inactive	inactive
C[N+](C)(C)CCO	inactive	inactive	–	inactive	–
OC[C@@H](O)[C@@H](O[C@@H]1O[C@H](CO)[C@H](O)[C@H](O)[C@H]1O)[C@H](O)[C@@H](O)CO	inactive	inactive	35.1 µM (active) and inactive	inactive	inactive
O=C(O)c1ccc(O)cc1	inactive	inactive	inactive	inactive	inactive
CCCN1C=CN(C)C1	inactive	inactive	inactive	inactive	inactive
C=C1C[C@H]2[C@@H]3C=C(C)C4=CC(=O)CC[C@]4(C)[C@H]3CC[C@]2(C)[C@@]1(OC(C)=O)C(C)=O	28.9 µM (active) and 9.77 µM (active)	22.9 µM (active) and 17.4 µM (active)	inactive	inactive	inactive
O=C1CCc2ccccc2O1	31.9 µM (active) and inactive	inactive	inactive	inactive	inactive
Oc1c(Cl)ccc(Cl)c1Cl	79.5 µM (active) and inactive	35.5 µM (active) and 35.6 µM (active)	35.5 µM (active) and 35.6 µM (active)	inactive	inactive
C=C[Si](OCCOC)(OCCOC)OCCOC	inactive	inactive	inactive	inactive	20.1 µM (active) and 31.7 µM (active)
Cc1ccc(C(C)(C)C)cc1	inactive	inactive	inactive	inactive	inactive
O=C(O)CCCC(=O)O	22 µM (active) and inactive	39.2 µM (active) and inactive	34.9 µM (active) and inactive	inactive	inactive
CCCCCCC(C)O (stereo not drawn)	inactive	inactive	inactive	inactive	inactive
OC[C@H]1O[C@@H]2O[C@H]3[C@H](O)[C@@H](O)[C@@H](O[C@H]4[C@H](O)[C@@H](O)[C@@H](O[C@H]5[C@H](O)[C@@H](O)[C@@H](O[C@H]6[C@H](O)[C@@H](O)[C@@H](O[C@H]7[C@H](O)[C@@H](O)[C@@H](O[C@H]1[C@H](O)[C@H]2O)O[C@@H]7CO)O[C@@H]6CO)O[C@@H]5CO)O[C@@H]4CO)O[C@@H]3CO	inactive	inactive and 3.76 µM (active)	inactive	inactive	inactive
Nc1cc([N+](=O)[O-])ccc1C(=O)O	inactive	inactive	inactive	inactive	inactive
CCCCCCCCCCC(CO)CCCCCCCC (stereo not drawn)	inactive	inactive	inactive	inactive	inactive
Cc1ccc(N)c([N+](=O)[O-])c1	39.4 µM (active)	inactive	15.7 µM (active) and 14.2 µM (active)	inactive	inactive
C=CC(=O)OCCCC	inactive	inactive	inactive	inactive	inactive
CC(=O)Oc1c(C)c(C)c2c(c1C)CC[C@@](C)(CCC[C@H](C)CCC[C@H](C)CCCC(C)C)O2	inactive	inactive	inactive	inactive	inactive
CC/C=C\C/C=C\C/C=C\CCCCCCCC(=O)O	31.4 µM (active)	35.3 µM (active) and 39.9 µM (active)	inactive	inactive	inactive and 39.9 µM (active)
